In PubChem BioAssay (EPA / NIEHS):
Calls of active or inactive are those of the source. The calls were made as follows: active = hit-call score of the fitted dose curve at least 0.9, where 1 is the maximum; inactive = score below 0.9.

How the values were obtained:
[1] = APR_HepG2_P-H2AX_72hr: Apredica 72-hour HepG2 Assay for H2AX Phosphorylation (AID 2282916); settings: imaging, actives raise or lower the signal;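 also: phospho-histone H2A.x immunostain intensity per cell marking DNA damage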
In short: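 Following 72 hr treatment with 0.39–200 uM compound, HepG2 cells were formaldehyde-fixed, permeabilized and stained for phospho-H2A.x; signal was measured by high-content imaging and fitted bidirectionally against DMSO controls.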

[2] = APR_HepG2_MitoMembPot_72hr: Apredica 72-hour HepG2 Assay for Mitochondrial Membrane Potential (AID 2282917); settings: imaging, actives raise or lower the signal
In short: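 Membrane potential read by MitoTracker Red CMXRos (250 nM, 30 min, pre-fixation) fluorescence imaging of HepG2 after 72 hr exposure. Ten concentrations, 0.39–200 uM, duplicate wells, 0.5% DMSO; fitted in both directions against DMSO baseline.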

[3] = APR_HepG2_MitoticArrest_72hr: Apredica 72-hour HepG2 Assay for Mitotic Arrest (AID 2282918); settings: high-content imaging, actives raise or lower the signal
In short: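 Using high-content imaging of fixed HepG2 cells, phospho-histone H3 signal was measured following a 72 hr incubation with ten-point compound dilutions up to 200 uM. DMSO served as the negative control and baseline for bidirectional curve fitting.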

[4] = APR_HepG2_MicrotubuleCSK_72hr: Apredica 72-hour HepG2 Assay for Microtubule CSK Stabilty (AID 2282919); settings: HepG2 microtubule cytoskeleton, high-content imaging, actives raise or lower the signal
In short: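 Read-out is tubulin fluorescence intensity from high-content imaging of HepG2 cells, with nuclei identified by Hoechst 33342. Treatment lasts 72 h at 0.39–200 uM, and curves are fitted bidirectionally against the DMSO negative control.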

[5] = APR_HepG2_P-H2AX_24hr: Apredica 24-hour HepG2 Assay for H2AX Phosphorylation (AID 2282920); settings: high-content imaging, actives raise or lower the signal
In short: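 Human HepG2 liver cells, treated 24 hr with test chemicals (0.39–200 uM, final DMSO 0.5% v/v), are fixed and co-stained for phospho-H2A.x and c-Jun with Hoechst. Imaged intensity is fitted in both directions against DMSO controls.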

[6] = APR_HepG2_StressKinase_72hr: Apredica 72-hour HepG2 Assay for Stress Kinase (AID 2282921); settings: HepG2 stress kinase (phospho-c-Jun) imaging, actives raise or lower the signal
In short: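 Fluorescence intensity of Cy3-tagged anti-phospho-c-Jun antibody, quantified per cell from Hoechst-defined nuclei across six images per well, served as the read-out following 72 h exposure (0.39–200 uM, 0.5% v/v DMSO).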

[7] = APR_HepG2_p53Act_72hr: Apredica 72-hour HepG2 Assay for p53 Activation (AID 2282923); settings: high-content imaging, actives raise or lower the signal;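 also: average cellular p53 protein immunofluorescence intensity in HepG2 cells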
In short: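 HepG2 monolayers receive test compounds in duplicate at ten concentrations (0.39 through 200 uM) for 72 hr. They are then formaldehyde-fixed, antibody-labelled for p53, Hoechst-stained and imaged, with activity fitted bidirectionally versus DMSO.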

[8] = APR_HepG2_MitoMass_72hr: Apredica 72-hour HepG2 Assay for Mitochondrial Mass (AID 2282924); settings: high-content imaging, actives raise or lower the signal;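 also: MitoTracker Red CMXRos stain intensity per cell imaged as mitochondrial mass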
In short: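 HepG2, 72 hr cmpd, 10 conc 0.39–200 uM in dup, DMSO 0.5% v/v. MitoTracker Red CMXRos 250 nM 30 min pre-fix; formaldehyde 3.7% fix 30 min RT. HCS imaging, gain/loss fit vs DMSO.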

[9] = APR_HepG2_StressKinase_24hr: Apredica 24-hour HepG2 Assay for Stress Kinase (AID 2282922); settings: HepG2 stress kinase (phospho-c-Jun) imaging, actives raise or lower the signal
In short: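 HepG2, 24 hr dosing, 0.39–200 uM in duplicate, 0.5% DMSO; formaldehyde fix (3.7%), 0.5% Triton X-100; anti-phospho-c-Jun + Cy3 secondary, Hoechst counterstain; ArrayScan imaging; bidirectional curve fit vs DMSO baseline.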

COC(=O)C(C)Oc1ccc(Oc2ccc(Cl)cc2Cl)cc1 (centres undefined)
outcome [1]: inactive
outcome [2]: inactive
outcome [3]: inactive
outcome [4]: inactive
outcome [5]: inactive
outcome [6]: inactive
outcome [7]: inactive
outcome [8]: inactive

CNC(=S)S
AC50 [1]: 11.3 µM (active)
outcome [2]: inactive
AC50 [3]: 13.5 µM (active)
AC50 [4]: 26.2 µM (active)
outcome [6]: inactive
outcome [9]: inactive
outcome [7]: inactive
outcome [8]: inactive

C=CC1(C)OC(=O)N(c2cc(Cl)cc(Cl)c2)C1=O (centres undefined)
outcome [1]: inactive
outcome [2]: inactive
outcome [3]: inactive
outcome [4]: inactive
outcome [6]: inactive
outcome [7]: inactive
outcome [8]: inactive

CCOC(=O)CC(SP(=S)(OC)OC)C(=O)OCC (centres undefined)
outcome [1]: inactive
outcome [2]: inactive
outcome [3]: inactive
outcome [4]: inactive
outcome [6]: inactive
outcome [7]: inactive
outcome [8]: inactive

CCCCOC(=O)c1ccccc1C(=O)OCCCC
outcome [1]: inactive
outcome [2]: inactive
outcome [3]: inactive
outcome [4]: inactive
outcome [5]: inactive
outcome [6]: inactive
outcome [7]: inactive
outcome [8]: inactive

O=C(Nc1ccccc1)Nc1ccnc(Cl)c1
outcome [1]: inactive
AC50 [2]: 3.46 µM (active)
outcome [3]: inactive
AC50 [4]: 32.5 µM (active)
outcome [6]: inactive
outcome [7]: inactive
outcome [8]: inactive

C=CCC1=C(C)[C@@H](OC(=O)[C@@H]2[C@@H](C=C(C)C)C2(C)C)CC1=O
outcome [1]: inactive
outcome [2]: inactive
AC50 [3]: 67.4 µM (active)
AC50 [4]: 79.5 µM (active)
outcome [6]: inactive
AC50 [7]: 107 µM (active)
outcome [8]: inactive

CCON=C(CC)C1=C(O)CC(c2c(C)cc(C)cc2C)CC1=O (centres undefined)
outcome [1]: inactive
outcome [2]: inactive
outcome [3]: inactive
outcome [4]: inactive
outcome [6]: inactive
outcome [7]: inactive
outcome [8]: inactive

Fc1ccc(Oc2ccnc3cc(Cl)cc(Cl)c23)cc1
outcome [1]: inactive
outcome [2]: inactive
outcome [3]: inactive
outcome [4]: inactive
outcome [6]: inactive
outcome [9]: inactive
outcome [7]: inactive
outcome [8]: inactive

COC(=O)N(OC)c1ccccc1COc1ccn(-c2ccc(Cl)cc2)n1
AC50 [1]: 25.5 µM (active)
AC50 [2]: 3.69 µM (active)
AC50 [3]: 39.9 µM (active)
AC50 [4]: 3.29 µM (active)
outcome [6]: inactive
outcome [9]: inactive
outcome [7]: inactive
outcome [8]: inactive

CCc1nn(C)c(C(=O)NCc2ccc(C(C)(C)C)cc2)c1Cl
outcome [1]: inactive
outcome [2]: inactive
outcome [3]: inactive
AC50 [4]: 0.0488 µM (active)
AC50 [5]: 100 µM (active)
outcome [6]: inactive
outcome [7]: inactive
outcome [8]: inactive

O=C(O)COc1nc(Cl)c(Cl)cc1Cl
outcome [1]: inactive
outcome [2]: inactive
outcome [3]: inactive
outcome [4]: inactive
outcome [6]: inactive
outcome [9]: inactive
outcome [7]: inactive
outcome [8]: inactive

Cc1c(F)c(F)c(COC(=O)C2C(/C=C(\Cl)C(F)(F)F)C2(C)C)c(F)c1F (centres undefined)
outcome [1]: inactive
outcome [2]: inactive
outcome [3]: inactive
outcome [4]: inactive
outcome [6]: inactive
outcome [7]: inactive
outcome [8]: inactive

CC(C)(C)c1ccc(CSc2cnn(C(C)(C)C)c(=O)c2Cl)cc1
outcome [1]: inactive
outcome [2]: inactive
outcome [3]: inactive
AC50 [4]: 7.56 µM (active)
outcome [6]: inactive
outcome [7]: inactive
outcome [8]: inactive

CCNc1nc(Cl)nc(NC(C)C)n1
outcome [1]: inactive
outcome [2]: inactive
outcome [3]: inactive
outcome [4]: inactive
outcome [6]: inactive
outcome [7]: inactive
outcome [8]: inactive

CS/C(C)=N/OC(=O)N(C)SN(C)C(=O)O/N=C(\C)SC
outcome [1]: inactive
outcome [2]: inactive
outcome [3]: inactive
outcome [4]: inactive
outcome [6]: inactive
outcome [7]: inactive
outcome [8]: inactive

CCCCC(CC)COC(=O)c1ccccc1C(=O)OCC(CC)CCCC (centres undefined)
outcome [1]: inactive
outcome [2]: inactive
outcome [3]: inactive
outcome [4]: inactive
outcome [6]: inactive
outcome [9]: inactive
outcome [7]: inactive
outcome [8]: inactive

CCNc1nc(Cl)nc(NCC)n1
outcome [1]: inactive
outcome [2]: inactive
outcome [3]: inactive
outcome [4]: inactive
outcome [6]: inactive
outcome [7]: inactive
outcome [8]: inactive

COc1nc(NC(C)C)nc(NC(C)C)n1
outcome [1]: inactive
outcome [2]: inactive
outcome [3]: inactive
outcome [4]: inactive
outcome [6]: inactive
outcome [9]: inactive
outcome [7]: inactive
outcome [8]: inactive

COc1ccc(C(c2ccc(OC)cc2)C(Cl)(Cl)Cl)cc1
AC50 [1]: 98.2 µM (active)
outcome [2]: inactive
AC50 [3]: 65 µM (active)
AC50 [4]: 71 µM (active)
outcome [6]: inactive
AC50 [7]: 76.4 µM (active)
outcome [8]: inactive

N#CC(CCc1ccc(Cl)cc1)(Cn1cncn1)c1ccccc1 (centres undefined)
outcome [1]: inactive
outcome [2]: inactive
outcome [3]: inactive
outcome [4]: inactive
outcome [6]: inactive
outcome [7]: inactive
outcome [8]: inactive

CC1COC(Cn2cncn2)(c2ccc(Oc3ccc(Cl)cc3)cc2Cl)O1 (centres undefined)
outcome [1]: inactive
AC50 [2]: 52.6 µM (active)
outcome [3]: inactive
AC50 [4]: 32.6 µM (active)
outcome [6]: inactive
outcome [7]: inactive
AC50 [8]: 60.6 µM (active)

COP(=S)(OC)Oc1nc(Cl)c(Cl)cc1Cl
outcome [1]: inactive
outcome [2]: inactive
outcome [3]: inactive
outcome [4]: inactive
outcome [6]: inactive
outcome [7]: inactive
outcome [8]: inactive

CNC(=O)ON=CC(C)(C)SC
outcome [1]: inactive
outcome [2]: inactive
outcome [3]: inactive
outcome [4]: inactive
outcome [6]: inactive
outcome [9]: inactive
outcome [7]: inactive
outcome [8]: inactive

Oc1ccccc1-c1ccccc1
outcome [1]: inactive
outcome [2]: inactive
outcome [3]: inactive
outcome [4]: inactive
outcome [6]: inactive
outcome [7]: inactive
outcome [8]: inactive

CC(C)C1(C)N=C(c2nc3ccccc3cc2C(=O)O)NC1=O (centres undefined)
outcome [1]: inactive
outcome [2]: inactive
outcome [3]: inactive
outcome [4]: inactive
outcome [6]: inactive
outcome [7]: inactive
outcome [8]: inactive

CC(C)Oc1cc(-n2nc(C(C)(C)C)oc2=O)c(Cl)cc1Cl
AC50 [1]: 82.2 µM (active)
outcome [2]: inactive
AC50 [3]: 42.6 µM (active)
AC50 [4]: 52.6 µM (active)
outcome [6]: inactive
outcome [7]: inactive
outcome [8]: inactive
